Experimental data taken from PubChem BioAssay (Tox21).
“And” between values parts separate entries of the source, which are not always exact repeats. Identical values can stand only once. A number with no mark means an inactive call. Records with an inconclusive call do not appear. A call without a number means that no potency is given here. The source made the active and inactive calls. The call rests on the fitted dose curve; in most records, active means well fitted curve in the direction sought with a large enough effect in the repeat runs; inconclusive means weak or mixed curves; inactive means no such curve, though single readings can be large; an effect the other way counts as inactive or inconclusive.

Key:
[1] = Human pregnane X receptor (PXR) small molecule agonists, qHTS cell viability counter screen (AID 1346977); further: nearly all actives have a fitted effect of over 50% in size; further: potency means the concentration at half of the fitted maximal effect
Outline: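 PXR-Luc HepG2 cells (2,000/well, 5% charcoal-stripped FBS) preincubated 5 hr, then exposed to compounds 24 hr at 37 C. Viability read in the same wells by CellTiter-Fluor fluorescence, reagent added at 23 hr, 1 hr incubation.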

[2] = Caspase-3/7 induction in HepG2 cells by small molecules, qHTS assay (AID 1346978); further: nearly all actives have a fitted effect of over 15% in size; further: potency means the concentration at half of the fitted maximal effect
Outline: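 Wild-type HepG2 cells, 2,000/well, settled 5 hr at 37 C and 5% CO2, then compound-treated for 17 hr; caspase-3/7 activity read by luminescent Caspase-Glo 3/7 after 30 min at room temperature.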

[3] = Caspase-3/7 induction in CHO-K1 cells by small molecules, qHTS cell viability counter screen (AID 1346979); further: nearly all actives have a fitted effect of over 35% in size; further: potency means the concentration at half of the fitted maximal effect
Outline: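 Wild-type CHO-K1 cells (1,500/well) treated with compound after 5 h plating; after 16 h at 37C, viability read as CellTiter-Fluor fluorescence following 1 h reagent incubation, in the same wells as the caspase read.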

[4] = Caspase-3/7 induction in CHO-K1 cells by small molecules, qHTS assay (AID 1346980); further: nearly all actives have a fitted effect of over 15% in size; further: potency means the concentration at half of the fitted maximal effect
Outline: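 Wild-type CHO-K1 cells exposed to compounds for 17hr at 37 C, 5% CO2. Caspase-3/7 activity then measured by Caspase-Glo 3/7 luminescence after 30min at room temperature.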

[5] = Caspase-3/7 induction in HepG2 cells by small molecules, qHTS cell viability counter screen (AID 1346981); further: nearly all actives have a fitted effect of over 30% in size; further: potency means the concentration at half of the fitted maximal effect
Outline: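 Fluorescence read-out of live-cell protease activity (CellTiter-Fluor) after 1 hr with reagent. This was measured in the same wells as the caspase-3/7 luminescence, on HepG2 cells exposed to DMSO-dissolved compounds for 16 hr at 37 C.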

[6] = biological target: Nuclear receptor subfamily 1 group I member 2 (Homo sapiens) (UniProt O75469); test: Human pregnane X receptor (PXR) small molecule agonists, qHTS assay (AID 1346982); further: nearly all actives have a fitted effect of over 35% in size; further: potency means the concentration at half of the fitted maximal effect
Outline: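 HepG2 PXR-Luc reporter line, 5% charcoal-stripped FBS; 5 hr pre-incubation, compound (DMSO) 24 hr at 37 C/5% CO2; ONE-Glo 30 min RT; luminescence read-out.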

[7] = biological target: Cytochrome P450 2D6 (Homo sapiens) (UniProt P10635); test: Cytochrome P450 Family 2 Subfamily D Member 6 (CYP2D6) small molecule antagonists: luciferase reporter qHTS assay (AID 1671196); further: nearly all actives have a fitted effect of over 50% in size; further: potency means the concentration at half of the fitted maximal effect
Outline: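 Luminogenic proluciferin substrate, CYP2D6 enzyme; 10 min RT preincubation with compound, NADPH regeneration system added, 1 h RT. Stop/detection reagent, 20 min RT, luminescence read (RLU). Signal proportional to CYP activity.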

[8] = biological target: Nuclear receptor subfamily 1 group I member 2 (Homo sapiens) (UniProt O75469); test: CYP3A4 induction through human pregnane X receptor (PXR) by small molecules, qHTS assay (AID 1346984); further: nearly all actives have a fitted effect of over 40% in size
Outline: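 HepG2-derived DPX-2 line carrying PXR plus a CYP3A4-promoter luciferase reporter; cells plated 5 hr, compound-exposed 24 hr at 37C. CYP3A4 activity probed with 3uM (final) Luciferin-IPA for 3hr, then luciferase read after One-Glo.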

[9] = biological target: Nuclear receptor subfamily 1 group I member 2 (Homo sapiens) (UniProt O75469); test: Human pregnane X receptor (PXR) activation by small molecules, qHTS assay (AID 1346985); further: nearly all actives have a fitted effect of over 40% in size
Outline: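 DPX-2 cells (HepG2 co-transfected with a PXR response element and a CYP3A4-promoter luciferase construct) were seeded at 2,000 per well, rested 5 hr at 37C, then exposed to DMSO-dissolved compounds for 24 hr. Activation was read as luciferase luminescence.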

[10] = biological target: Nuclear receptor subfamily 1 group I member 2 (Rattus norvegicus) (UniProt Q9R1A7); test: Rat pregnane X receptor (rPXR) activation by small molecules, qHTS assay (AID 1346983); details: rPXR luciferase reporter cells, One-Glo luminescence, 24 h; max activation: stronger effect = higher value; further: nearly all actives have a fitted effect of over 20% in size
Outline: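 Cell-based rPXR activation assay: rPXR cells, 2,000 per well, rested 5hr at 37 C, then exposed to compounds in DMSO for 24 hr at 37 C. Luciferase activity read by One-Glo luminescence after 30 min at room temperature.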

Cytochrome P450 2D6 (Homo sapiens), sequence (P10635 whole entry, looked up): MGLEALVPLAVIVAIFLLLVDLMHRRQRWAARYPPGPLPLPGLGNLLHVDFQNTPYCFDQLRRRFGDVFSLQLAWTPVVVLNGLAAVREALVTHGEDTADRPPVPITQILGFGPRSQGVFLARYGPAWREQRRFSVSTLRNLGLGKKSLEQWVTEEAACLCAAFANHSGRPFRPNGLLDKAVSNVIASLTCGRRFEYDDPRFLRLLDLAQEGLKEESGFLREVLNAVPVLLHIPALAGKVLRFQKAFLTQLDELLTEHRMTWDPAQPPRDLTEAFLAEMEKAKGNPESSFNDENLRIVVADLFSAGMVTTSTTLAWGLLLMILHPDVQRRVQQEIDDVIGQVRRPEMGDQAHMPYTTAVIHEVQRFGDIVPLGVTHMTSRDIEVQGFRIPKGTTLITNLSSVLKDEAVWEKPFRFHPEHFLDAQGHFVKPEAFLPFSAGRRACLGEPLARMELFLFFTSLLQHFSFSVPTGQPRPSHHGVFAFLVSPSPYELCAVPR
Nuclear receptor subfamily 1 group I member 2 (Homo sapiens), sequence (O75469 whole entry, looked up): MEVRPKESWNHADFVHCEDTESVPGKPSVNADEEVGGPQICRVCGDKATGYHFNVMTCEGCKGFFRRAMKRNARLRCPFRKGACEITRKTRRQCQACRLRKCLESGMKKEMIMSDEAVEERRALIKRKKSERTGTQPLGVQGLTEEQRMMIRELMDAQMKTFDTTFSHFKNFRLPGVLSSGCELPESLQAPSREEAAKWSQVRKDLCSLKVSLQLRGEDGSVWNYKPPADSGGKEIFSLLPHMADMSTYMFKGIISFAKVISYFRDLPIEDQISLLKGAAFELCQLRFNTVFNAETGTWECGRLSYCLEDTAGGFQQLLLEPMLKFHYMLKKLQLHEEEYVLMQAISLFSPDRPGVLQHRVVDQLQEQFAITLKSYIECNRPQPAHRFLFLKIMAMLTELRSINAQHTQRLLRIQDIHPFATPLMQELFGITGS
Nuclear receptor subfamily 1 group I member 2 (Rattus norvegicus), sequence (Q9R1A7 whole entry, looked up): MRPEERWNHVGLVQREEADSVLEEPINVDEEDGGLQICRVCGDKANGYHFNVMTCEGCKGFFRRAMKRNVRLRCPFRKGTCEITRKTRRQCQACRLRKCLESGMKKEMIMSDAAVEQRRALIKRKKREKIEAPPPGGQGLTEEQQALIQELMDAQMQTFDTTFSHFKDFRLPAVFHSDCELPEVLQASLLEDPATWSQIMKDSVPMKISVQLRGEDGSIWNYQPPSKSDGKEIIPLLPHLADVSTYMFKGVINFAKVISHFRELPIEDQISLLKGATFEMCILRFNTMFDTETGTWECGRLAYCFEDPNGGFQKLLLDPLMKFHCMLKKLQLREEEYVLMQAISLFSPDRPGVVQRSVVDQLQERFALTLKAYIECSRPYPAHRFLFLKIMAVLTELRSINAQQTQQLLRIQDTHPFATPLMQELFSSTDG

SMILES | Potency [1] | Potency [2] | Potency [3] | Potency [4] | Potency [5] | Potency [6] | Potency [7] | Potency [8] | Potency [9] | max activation [10]
CC(C)(C)C(=O)OCOC(=O)C1N2C(=O)CC2S(=O)(=O)C1(C)C (stereo unspecified) | inactive | inactive | inactive | inactive | inactive | inactive | inactive |  |  | 
O=C(NOCC1CC1)c1ccc(F)c(F)c1Nc1ccc(I)cc1Cl | 18.8 µM (active) | inactive | 18.8 µM (active) | inactive | 26.6 µM (active) | inactive | inactive |  |  | 
Fc1ccc(C(c2ccc(F)cc2)N2CCN(C/C=C/c3ccccc3)CC2)cc1 | 29.8 µM (active) | inactive | 33.5 µM (active) | inactive |  |  |  |  |  | 
CCCCCOc1ccccc1/C(=C\SC)n1ccnc1 | 23.7 µM (active) | inactive | 16.8 µM (active) | inactive | inactive | 2.98 µM (active) | 4.36 µM (active) |  |  | 
CN(C)[C@@H]1C(=O)C(C(N)=O)=C(O)[C@@]2(O)C(=O)C3=C(O)c4c(O)ccc(Cl)c4[C@@H](O)[C@H]3C[C@@H]12 | inactive | inactive | inactive | inactive | inactive | inactive | inactive | inactive | inactive | 
CCCN(CCC)c1c([N+](=O)[O-])cc(C(F)(F)F)c(N)c1[N+](=O)[O-] | 48.4 µM (active) | 60.9 µM (active) | 43.1 µM (active) | 54.3 µM (active) | 54.3 µM (active) | 4.84 µM (active) |  |  |  | 
Cc1onc(-c2c(Cl)cccc2Cl)c1C(=O)N[C@@H]1C(=O)N2[C@@H]1SC(C)(C)[C@@H]2C(=O)O | inactive | inactive | inactive | inactive | inactive | inactive |  |  |  | 
COC(=O)C1=C(C)NC(C)=C(C(=O)OCC(C)C)C1c1ccccc1[N+](=O)[O-] (stereo unspecified) | 61.1 µM (active) | inactive | 61.1 µM (active) and 29.8 µM (active) | inactive | 54.5 µM (active) |  |  |  |  | 
CN(C)C(=O)C1(N2CCCCC2)CCN(CC[C@@]2(c3ccc(Cl)c(Cl)c3)CN(C(=O)c3ccccc3)CCO2)CC1 | 25.5 µM (active) | 45.4 µM (active) | 28.6 µM (active) | 57.1 µM (active) | 50.9 µM (active) | 20.3 µM (active) | 6.63 µM (active) |  |  | 
CCCCC(CC)CN=C(N)NC(N)=NCCCCCCN=C(N)NC(N)=NCC(CC)CCCC (stereo unspecified) | 16.8 µM (active) | inactive | 16.8 µM (active) | inactive | 26.6 µM (active) | inactive | 1.23 µM (active) | inactive | inactive | -27.3%
CC(=O)SC[C@@H](Cc1ccccc1)C(=O)NCC(=O)OCc1ccccc1 | inactive | inactive | inactive | inactive | inactive | inactive | 1.1 µM (active) |  | inactive | 
CC(C)(C)CC(C)(C)c1ccc(O)c(Cc2ccc(Cl)cc2Cl)c1 | 18.8 µM (active) | 26.6 µM (active) | 18.8 µM (active) | 21.1 µM (active) | 29.8 µM (active) | 2.37 µM (active) |  | inactive |  | -0.0398%
O=Cc1cc(O)ccc1Br | inactive | inactive | inactive | inactive | inactive |  |  |  |  | 
O=[N+]([O-])c1ccccc1Nc1ccccc1 | inactive | inactive | inactive | inactive | inactive | 48.3 µM (active) |  |  |  | 
CSc1cnc(C)cn1 | inactive | inactive | inactive | inactive | inactive | inactive | inactive |  |  | 
Cc1cc(N)c(S(=O)(=O)O)cc1Cl | inactive | inactive | inactive | inactive | inactive | inactive | inactive |  |  | 
CCC(C)(C)C1CCCCC1OC(C)=O (stereo unspecified) | inactive | inactive | inactive | inactive | inactive | inactive | inactive |  |  | 
N#CC1(c2ccc(F)cc2)CCC(=O)CC1 | inactive | inactive | inactive | inactive | inactive | inactive | inactive |  |  | 
N=C1C=CC(=C(c2ccc(N)cc2)c2ccc(N)cc2)C=C1 | 8.63 µM (active) | inactive | 12.2 µM (active) | inactive | 13.7 µM (active) | inactive | 6.33 µM (active) |  |  | 
Cc1cc(O)c(C(C)(C)C)cc1Sc1cc(C(C)(C)C)c(O)cc1C | 13.7 µM (active) | 30.6 µM (active) | 2.73 µM (active) | inactive | 54.4 µM (active) | 10.8 µM (active) | 25.1 µM (active) |  |  | 
O=C1CCCc2c1cc1ccc3cccc4ccc2c1c34 | inactive | inactive | inactive | inactive | inactive | 17.4 µM (active) | inactive |  |  | 
CCCC(c1cc(C(C)(C)C)c(O)cc1C)c1cc(C(C)(C)C)c(O)cc1C | 17.4 µM (active) | 24.6 µM (active) | 13.9 µM (active) | inactive | 22 µM (active) | 1.96 µM (active) | 28.6 µM (active) |  |  | 
